From PubChem BioAssay AID624202 (National Center for Advancing Translational Sciences (NCATS), 2012)
Screen size: about 380,000 compounds; about 4,000 (1.1%) were called active. Not shown: some 3% with an inconclusive outcome. The call rests on the fitted dose curve; in most records, active means well fitted activation curve with a large enough effect; inconclusive means small, poorly fitted or top-dose-only effect; inactive means no such curve, though single readings can be large or run the other way. The list comes from a sample in which actives are over-represented; it also holds similar structures and randomly drawn compounds. A call without a number means that no potency is given here.
Potency means the concentration at half of the fitted maximal effect.

Experiment: qHTS Assay to Identify Small Molecule Activators of BRCA1 Expression; further: nearly all actives have a fitted effect of over 80% in size
Settings: MCF7-BRCA1-FFLuc reporter, luminescence, 48 h; series mostly up to 46.1 µM
In short: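 Using MCF7 cells harboring a BRCA1 firefly luciferase reporter, plated 2 h before compound pinning, the screen measured luminescence after 48 h incubation. Responses were normalized to DMSO and 10 microM genistein, then fitted for concentration-effect.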
With `N#Cc1ccc[n+](CC(=O)c2ccc(O)c(O)c2)c1` the Potency was “inactive”. With `Cc1cccc(C(=O)OC(C)CN2CCCC2)c1` (stereo not given) the Potency was “inactive”. In the case of `O=C(Nc1ccccn1)C1CCN(S(=O)(=O)c2ccc3c(c2)OCCO3)CC1`, the Potency was “inactive”. In the case of `COCC1CCCCN1C(=O)c1cc(COc2ccc(C)c(C)c2)on1` (stereo not given), the Potency was 11.2 µM (active). For `CC(Oc1ccc(Cl)cc1)C(=O)OCC(=O)Nc1ncc(Cl)cc1Cl` (stereo not given), the Potency was “inactive”. In the case of `Cn1c(=O)c2c(-c3ccccc3Br)n(Cc3ccccc3)cc2n(C)c1=O`, the Potency was “inactive”. In the case of `CC1=C(C(=O)Nc2ccccc2)C(c2ccc(C)cc2)n2nc(SCc3ccccc3C)nc2N1` (stereo not given), the Potency was “inactive”. For `CC(C)CNC(=S)NC(=O)c1ccc(Cl)cc1`, the Potency was 10 µM (active). With `CCCNC(=O)C1CC(=O)N(c2ccc(OCc3ccccc3)cc2)C1` (stereo not given) the Potency was 3.16 µM (active). For `O=C(c1ccco1)N(Cc1cccs1)c1ccc(O)cc1`, the Potency was “inactive”. In the case of `CCCc1ccc(OCc2ccc(C(=O)N/N=C/c3cccc([N+](=O)[O-])c3)o2)c(OC)c1`, the Potency was “inactive”. For `CCCNC(=O)C1CC(=O)N(c2ccc(OCC(=O)Nc3cccc(C)c3C)cc2)C1` (stereo not given), the Potency was “inactive”. With `CN(C)Cc1cn(-c2ccccc2)nc1-c1ccccc1` the Potency was “inactive”. With `Cc1ccc(-c2nn3c(=O)cc(CN4CCN(C(=O)Nc5cccc(C(F)(F)F)c5)CC4)nc3s2)cc1` the Potency was “inactive”. In the case of `O=C(Cc1ccc(F)cc1)N/N=C/c1ccc2c(c1)OCO2`, the Potency was 3.98 µM (active). In the case of `CCCN(CCC)S(=O)(=O)c1ccc(C(=O)Nc2sc3c(c2C(=O)OC)CCN(CC)C3)cc1`, the Potency was “inactive”. In the case of `Cc1ccc(C(=O)NNC2=Nc3cc([N+](=O)[O-])ccc3OC2)cc1`, the Potency was “inactive”. With `COc1ccc(N(CC(=O)NC(C)(C)C)C(=O)c2ccco2)cc1` the Potency was “inactive”. With `CCOC(=O)c1ccc(NC(=O)C2CC(=O)NC(=Nc3ccc(C)c(C)c3)S2)cc1` (stereo not given) the Potency was “inactive”. In the case of `Cc1ccccc1NC(=O)Cn1c(=O)n(CC2CCC(C(=O)NCCc3ccccc3)CC2)c(=O)c2ccccc21` (stereo not given), the Potency was “inactive”. In the case of `Cc1ccc(-c2nc(-c3ccncc3)no2)c(C)c1`, the Potency was 5.01 µM (active). For `COc1cc(C(=O)Nc2ccc(-n3c(C)nc4ccccc4c3=O)cc2)cc(OC)c1OC`, the Potency was “inactive”. In the case of `Cc1cc(C(F)(F)F)nc(SCC(=O)Nc2nccs2)n1`, the Potency was “inactive”. With `CC(=O)c1ccc(NC(=O)COc2ccccc2-c2nc(-c3ccccc3)no2)cc1` the Potency was “inactive”. In the case of `NS(=O)(=O)c1ccc(CCNC(=O)c2ccc(Cl)cc2[N+](=O)[O-])cc1`, the Potency was “inactive”. In the case of `O=C(Nc1cccc2cccnc12)C(F)(F)F`, the Potency was “inactive”. With `O=C(NC(Cc1c[nH]c2ccccc12)C(=O)N/N=C/c1ccc(Br)cc1)c1cccs1` (stereo not given) the Potency was “inactive”. For `CSc1ccc(/C=C2\NC(=O)NC2=O)cc1`, the Potency was “inactive”. In the case of `COc1ccc(CNc2nc(-c3ccccc3)nn2C(=O)c2ccccc2OC)cc1`, the Potency was “inactive”. In the case of `O=C(/C=C/c1ccccc1)N1CCN(Cc2cc(=O)n3nc(-c4ccccc4F)sc3n2)CC1`, the Potency was “inactive”. For `Nc1nc(COC(=O)CCC(=O)c2ccc(Cl)cc2)nc(Nc2ccccc2)n1`, the Potency was “inactive”. For `CCn1c(SCC(=O)Nc2sc(C)c(C)c2C#N)nnc1C1CC1`, the Potency was “inactive”. In the case of `O=C(Cc1cccc2ccccc12)NNC(=O)Nc1ccc(Cl)cc1`, the Potency was “inactive”. In the case of `CC(=O)Oc1ccc(C(=O)Nc2nccs2)cc1`, the Potency was 11.2 µM (active). With `Cc1[nH]c2ccccc2c1SCC(=O)Nc1nccs1` the Potency was “inactive”. In the case of `CSCCNC(=O)c1ccc2nc(Cc3ccccc3F)oc2c1`, the Potency was 12.6 µM (active). In the case of `Cc1ccc(C(=O)Nc2ccc(OCc3cc(=O)n4c(C)csc4n3)cc2)cc1`, the Potency was “inactive”. In the case of `COc1cc(OC)c(OC)cc1/C=C1\C=Cc2ccccc21`, the Potency was “inactive”. In the case of `Cc1cccc(NC(=O)COc2ccc(Br)cc2C)n1`, the Potency was “inactive”. For `O=C(CN1CCSCC1)N/N=C/c1ccc(F)cc1`, the Potency was “inactive”. In the case of `C=C1C=C(C(F)F)n2ncc(C(=O)NCCc3ccccc3OC)c2N1`, the Potency was “inactive”. With `COc1ccc(-n2cnc3cc(NCc4ccco4)ccc32)cc1` the Potency was 8.91 µM (active). With `Cn1c(CCN2CCCCCC2)nc2cc(NC(=O)Nc3ccccc3)ccc21` the Potency was 7.94 µM (active). With `CN(Cc1ccccc1)c1ccc(/C=C/c2ccnc3ccccc23)cc1` the Potency was “inactive”. With `O=S(=O)(NCCOc1cccc2cccnc12)c1ccc(F)cc1` the Potency was “inactive”. For `Cn1c(SCc2c(F)cccc2Cl)nnc1-c1cnccn1`, the Potency was 2.51 µM (active). For `CCn1cc(C(=O)N(C)Cc2ccccc2)c(=O)c2cc(S(=O)(=O)N3CCCCCC3)ccc21`, the Potency was “inactive”. With `COc1ccccc1C(=O)NCCn1cc(SCc2ccccc2Cl)c2ccccc21` the Potency was “inactive”. For `COc1ccccc1C(=O)NC(=S)NC12CC3CC(CC(C3)C1)C2`, the Potency was “inactive”. With `COc1cccc2sc3cc(NCC[C@@H]4CCCN4C)ccc3c(=O)c12` the Potency was 11.2 µM (active). For `CCCCC(CCCC)c1ccc(C=Nc2ccc(/C=C/c3ccnc4ccccc34)cc2)cc1`, the Potency was “inactive”. With `COCc1cc(C)n(CC(=O)NCC2CCCO2)c(=O)c1C#N` (stereo not given) the Potency was “inactive”. For `CCn1nnnc1SCC(=O)Nc1ccc(N(C)C)cc1`, the Potency was “inactive”. In the case of `O=C(COc1ccccc1C(=O)Nc1ccccc1)Nc1cccc(F)c1`, the Potency was “inactive”. With `COc1ccc(-c2nn3c(=O)cc(CN4CCN(C(=O)c5ccc(OC)c(OC)c5)CC4)nc3s2)cc1` the Potency was “inactive”. For `COc1cc2c(=O)c(S(=O)(=O)c3ccc(C(C)C)cc3)cn(Cc3ccccc3C)c2cc1OC`, the Potency was “inactive”. For `Cc1nc(N2CCOCC2)sc1C(=O)NN`, the Potency was “inactive”. For `c1csc(-c2nnc(COc3ncnc4sccc34)o2)c1`, the Potency was “inactive”. In the case of `Cc1cccc(OCCSc2nc3ccccc3n2CC(=O)N2CCCCC2)c1C`, the Potency was “inactive”. In the case of `CN(C(=O)CSc1nc2ccc(NC(=O)COc3ccccc3)cc2s1)c1ccccc1`, the Potency was “inactive”. With `CO[C@H]1O[C@@H]2O[C@@]3(C)CC[C@@H]4[C@@H](C)CC[C@@H]([C@H]1C)[C@@]24OO3` the Potency was “inactive”. In the case of `CC(Sc1nncn1C)C(=O)NCCC1=CCCCC1` (stereo not given), the Potency was “inactive”. With `O=C(NC1=NCCS1)c1ccc(Cl)s1` the Potency was 5.62 µM (active). With `COc1ccc(CCNC(=O)CCCCn2c(=O)c3ccccc3n(Cc3ccccc3)c2=O)cc1OC` the Potency was “inactive”. For `COc1ccc(CCNc2nc(-c3ccc(F)cc3)cc(C(F)(F)F)n2)cc1OC`, the Potency was “inactive”.
